# Compound activity (PubChem)
# Cruzain noTriton: cruzain (T. cruzi) inhibition without detergent; Potency, µM, usual class: inhibitors; P25779; purified cruzain, Z-FR-AMC fluorescence, no detergent; 200,000 compounds, 2.3% hits; AID 1476; also: nearly all actives have a fitted effect of over 40% in size
# Target sequence (P25779 123-467 limits assumed): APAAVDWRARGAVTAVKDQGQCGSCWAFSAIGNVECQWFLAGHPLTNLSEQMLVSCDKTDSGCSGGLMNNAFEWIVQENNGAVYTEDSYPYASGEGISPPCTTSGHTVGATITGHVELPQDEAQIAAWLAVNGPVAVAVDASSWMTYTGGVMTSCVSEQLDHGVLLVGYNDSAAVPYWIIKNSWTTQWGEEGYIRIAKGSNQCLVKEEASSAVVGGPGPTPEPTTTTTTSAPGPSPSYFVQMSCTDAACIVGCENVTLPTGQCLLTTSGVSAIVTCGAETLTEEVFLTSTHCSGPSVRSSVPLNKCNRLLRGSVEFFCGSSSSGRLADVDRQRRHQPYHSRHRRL
#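 Purified cruzain at 1.5 nM, pre-incubated 15 min with compound at room temperature in 100 mM sodium acetate pH 5.5, 5 mM DTT, 0.00005% Triton X-100. Reaction started with 2 uM Z-FR-AMC; AMC fluorescence increase over 60 s gives rate.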
# Cruzain inh Det: inhibitors of Trypanosoma cruzi cruzain with detergent. P25779. purified cruzain, Z-FR-AMC fluorescence, 0.01% Triton. Potency, µM, actives largely listed as inhibitors. 200,000 compounds, 0.43% hits. AID 1478; also: nearly all actives have a fitted effect of over 40% in size
#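 Sodium acetate buffer (100 mM, pH 5.5) containing 5 mM DTT and 0.01% Triton X-100 hosted 1.5 nM cruzain and test compound for 15 min at room temperature. Cleavage of 2 uM Z-FR-AMC was then tracked by fluorescence.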
# Hits are given with their value; - = inactive; ? = inconclusive. Sampled rows, rich in hits. Any-hit rate of the full collection: about 2.6%. Calls follow the shape of the dose curve; as a rule, active = well fitted curve in the direction sought with a large enough effect; inconclusive = small, poorly fitted or top-dose-only effect, or another doubt; inactive = no such curve, though single readings can be large; an effect the other way counts as inactive or inconclusive.
SMILES,Cruzain noTriton,Cruzain inh Det
C=CCNc1sc(C(=O)c2ccccc2)c(N)c1-c1nc2ccccc2s1,7.9µM,-
COc1ccc(N(C)S(=O)(=O)c2c(C)[nH]c(=O)[nH]c2=O)c(OC)c1,-,-
O=C(CCc1ccc(O)cc1)c1c(O)cc(O)cc1O[C@H]1OC(CO)C(O)C(O)C1O (stereo partly specified),-,-
CC/C(C)=C1\SC(N2CCN(c3cccc(C(F)(F)F)c3)CC2)=NC1=O,-,-
COc1cccc(-c2nnc3sc(-c4ccc(Cl)cc4)nn23)c1,-,-
CCOc1ccccc1N/C(=N/c1nc(C)cc(C)n1)NC(=O)Nc1ccc(Cl)c(Cl)c1,4µM,-
CC1CCCC(C)N1c1nnc(NC(=O)Cn2c(=O)oc3ccccc32)s1 (stereo unspecified),-,-
CCCCCCc1cc2cc(-c3nnc(-c4ccccc4O)o3)c(=O)oc2cc1O,-,-
Cc1ccc(N=C2NC(=O)/C(=C\c3cccs3)S2)cc1C,25µM,-
Cn1c(CCNC(=O)C(C)(C)C)nc2ccccc21,-,-
Cc1c(Cc2ccccc2)c(=O)oc2c(C)c(OCC(=O)Nc3ccc(C#N)cc3)ccc12,12.6µM,-
CN1CCN(C(=O)CSc2nc(-c3ccncc3)ccc2C#N)CC1,-,-
Cc1cccn2c(=O)c3cc(C(=O)N4CCN(C(=O)c5ccco5)CC4)n(C)c3nc12,-,-
Cc1cc(C(=O)CN2C(=O)NC(c3ccccc3)(c3ccccc3)C2=O)c(C)n1Cc1ccccc1,10µM,-
Cc1ccc(O)c(C(=O)c2cnc3c(c2)CN(CCC(C)C)C(=O)N3)c1,10µM,-
O=C(CSc1nnc(-c2c[nH]c3ccccc23)o1)N1CCCCC1,-,-
O=C(NC1CCCCCCC1)C1CCN(S(=O)(=O)N2CCC3(CC2)OCCO3)CC1,-,-
CCCCOc1ccc(-c2c(C#N)c(N)nc(SCC(N)=O)c2C#N)cc1,-,-
O=C1CSC(c2cn(-c3ccccc3)nc2-c2cc3ccccc3o2)N1Cc1ccccc1 (stereo unspecified),?,-
COc1ccccc1NC(=O)C1=C(C)NC(SCC(=O)c2ccccc2)=C(C#N)C1c1ccco1 (stereo unspecified),16µM,-
O=C(NCc1cccnc1)NC1(C(F)(F)F)Oc2ccccc2O1,-,-
COc1ccc2[nH]cc(CCNc3nc(-c4ccc(N(C)C)cc4)nc4ccccc34)c2c1,25µM,-
CNC(=S)N1N=C(c2ccc(C)cc2)CC1c1ccc(Br)cc1 (stereo unspecified),2.5µM,-
CCOC(=O)c1cc2sccc2n1CC(=O)Nc1ccc(OC)cc1,-,-
COc1cccc(C(=O)c2cn(CC(=O)Nc3ccc4c(c3)OCCO4)c3nc(C)ccc3c2=O)c1,-,-
SMILES,Cruzain noTriton,Cruzain inh Det
Cc1ccc(-c2nc(CS(=O)CC(=O)NCc3ccc(Cl)cc3)c(C)o2)cc1 (stereo unspecified),?,-
CCN1C(C(=O)c2ccccc2)=C(Nc2ccccc2C)c2ccccc2S1(=O)=O,?,-
CCCCc1cc(=O)oc2c(CN(CC)CC)c(O)c(Cl)cc12,?,28µM
CC(=O)Nc1nc(C)c(-c2csc(Nc3ccc(O)cc3)n2)s1,12.6µM,-
CC(=O)N/N=C/c1cc([N+](=O)[O-])ccc1OCCOc1ccccc1,-,-
O=c1cnc2cnc(Nc3ccccc3)nc2n1Cc1cccs1,-,-
Cc1ccc2oc(-c3cc(NC(=O)c4ccco4)ccc3Cl)nc2c1,-,-
O=C(Oc1ccccc1)N1CCC2(CCCN(c3ccc(-c4ccccc4)cc3)C2)CC1,13µM,-
Cc1ccc(NC2CC(=O)N(c3ccc(N4CCCCC4)cc3)C2=O)cc1 (stereo unspecified),7.94µM,-
O=C(c1cc2ccc3cccnc3c2[nH]1)N1CCN(c2cccc(Cl)c2)CC1,?,-
N#Cc1cccc(NC(=O)N2CCC3(CC2)CCN(C(=O)c2csnn2)CC3)c1,-,-
COC(=O)c1ccc(CSc2nc3c([nH]c4ccccc43)c(=O)n2-c2cccc(Cl)c2)o1,-,-
Cc1ccc(C)c(NC(c2ccccc2)c2nnc(-c3ccccc3F)o2)c1 (stereo unspecified),-,-
COc1ccc(S(=O)(=O)Nc2ccc3c(c2)OCCO3)cc1Cl,-,-
O=C(N/N=C/c1ccccc1Br)c1ccc(CSc2cccc3cccnc23)cc1,10µM,-
CCC(C)NC(=O)c1sc2nc(C)c(C(=O)Nc3ccc(C)cc3C)c(-c3ccc(Cl)cc3)c2c1N (stereo unspecified),?,-
O=C(N/N=C/c1cccc([N+](=O)[O-])c1)c1cc(-c2ccc3c4c(cccc24)CC3)n[nH]1,7.9µM,-
COC(=O)c1ccc(CSc2nc3c([nH]c4ccccc43)c(=O)n2-c2cccc(OC)c2)o1,25µM,-
COC(=O)COc1ccc2oc(-c3ccc(OC)cc3)cc(=O)c2c1,-,-
Cc1ccc(N(Cc2ccc(C(=O)NC3CCCCC3)cc2)S(C)(=O)=O)cc1C,-,-
NC(N)=N/N=C/c1ccccc1,-,-
CN(C)Cc1c(O)ccc2c3c(c(=O)oc12)CCCCC3,?,22.4µM
CCOC(=O)C(C)Sc1nc(-c2ccccc2)ccc1C#N (stereo unspecified),-,-
Cc1cc(OCc2ccc(C(=O)n3cccn3)o2)ccc1Cl,?,7.94µM
CCOc1ccccc1NC(=O)CCc1nc(-c2cccc(C)c2)no1,-,-
SMILES,Cruzain noTriton,Cruzain inh Det
COc1cc(Sc2ccc(C)cc2)c(OC)cc1N,16µM,-
CC(=O)c1ccc(NC(=O)CSc2nnc(NC(=O)CN3CCOCC3)s2)cc1,-,-
O=c1oc2c(CN3CCOCC3)c(O)ccc2c2ccccc12,-,-
Cc1cc(C)nc(SCc2ccc(C(=O)N/N=C/c3cccc(O)c3O)cc2)n1,-,-
Cc1cc(F)ccc1S(=O)(=O)Nc1ccccc1C(=O)Nc1ccccc1-c1nc2ccccc2[nH]1,-,-
COCCn1c(C)cc(O)c(C(c2ccccc2)N2CCN(CCO)CC2)c1=O (stereo unspecified),-,-
Cc1noc(-c2ccc(-c3noc(-c4ccc([N+](=O)[O-])c(C)c4)n3)cc2)n1,-,-
O=C(Cn1c(=O)oc2ccccc21)Nc1nc(-c2ccc(Br)cc2)cs1,16µM,-
COc1ccc(C(=O)N2CCC3(CC2)CCN(c2cccc(-c4ccccc4)c2)CC3)cc1,?,-
COc1ccccc1NC(=O)C1=C(C)Nc2nc(-c3cccs3)nn2C1c1cccnc1 (stereo unspecified),16µM,-
O=C(c1ccc(Cl)c(Cl)c1)c1cnc(Nc2ccccc2)s1,20µM,-
COc1ccc(-c2nc(C)sc2CC(=O)O)cc1,-,-
CCc1cccc(NC(=O)c2ccc3c(=O)n4nc(Nc5ccccc5OC)sc4nc3c2)c1,-,-
O=C1CC(SCc2nc3ccccc3[nH]2)C(=O)N1c1ccc(F)c(Cl)c1 (stereo unspecified),16µM,-
Cc1ccc(C(=O)c2coc3c2C(=O)C(=O)c2ccccc2-3)cc1,12.6µM,-
COc1cccc(C(=O)/C=C/c2ccc(N3CCCCC3)c([N+](=O)[O-])c2)c1,-,-
COc1ccc([N+](=O)[O-])cc1NC(=O)C(C)OC(=O)c1ccccc1C(=O)c1ccc(Cl)cc1 (stereo unspecified),?,-
CSCC[C@H](NC(=O)c1ccc(Cl)c([N+](=O)[O-])c1)c1nc2ccccc2[nH]1,-,14.1µM
CC1CCc2c(sc(NC(=O)CSc3nc4c(c(C(F)(F)F)n3)CCc3ccccc3-4)c2C(N)=O)C1 (stereo unspecified),10µM,-
Nc1ccc(-c2nc3ccc([N+](=O)[O-])cc3[nH]2)cc1,-,-
COC(=O)C1=C(C)OC(N)=C(C#N)C1c1ccc(OC)c(OC)c1OC (stereo unspecified),-,-
